Screening data as filed in PubChem.
Myeloid diff 2 = compounds promoting myeloid differentiation; actives 1% (n = 360,000); ER-HoxA9 myeloid progenitors, lysozyme-GFP differentiation, flow cytometry; calls only at 10 µM; AID 624256;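 active = normalized GFP-positive differentiation at or above the plate's own cutoff, the solvent-only control mean plus 3 SD; inconclusive = no clear call, values can overlap the other calls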;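 note: cells exposed to compound for four days before flow analysis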
rCAG binder = r(CAG) repeat RNA binding. actives 1.3% (n = 370,000). AID 651821. inhibition, % at 3 µM. TO-PRO-1 dye displacement fluorescence;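 active = inhibition above the plate cutoff, the mean of all test compounds on that plate plus 3 SD, cut at about 35% in these data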;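 note: higher means more dye released from RNA so lower well fluorescence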
MPTP inh = inhibitors of mitochondrial permeability transition pore; inhibition, % at 10 µM; isolated mouse mitochondria, Ca2+ swelling absorbance, 30 min; actives 1.4% (n = 360,000);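 active = inhibition of 50% or more, scaled per plate between neutral and stimulator controls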
FAS-TE inh = blocks the thioesterase domain of human fatty acid synthase | actives 0.67% (n = 360,000) | inhibition, % at 15 µM | recombinant FAS-TE, OMFH fluorogenic substrate, fluorescence endpoint | P49327;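 active = compounds whose normalised, plate-corrected inhibition of enzyme fluorescence in the single-dose primary screen is 50% or more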
GRIN3A LBD mod = NR3A (human) ligand-binding domain modulation; NR3A LBD differential scanning fluorimetry, Tm shift; 0% = protein alone, 100% = glycine-bound protein; Tm shift relative to glycine control, % at 25 µM; actives 2.5% (n = 340,000); AID 1259313;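 active = melting temperature shift of at least 10% of the positive control shift, at one fixed dose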
rCAG bind conf = r(CAG) RNA repeat binding, confirmation | AID 652065 | TO-PRO-1 dye displacement fluorescence | inhibition, % at 3 µM | actives 70% (n = 4,300) | shares compounds with rCAG binder;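 active = inhibition above a per-plate cutoff, the mean inhibition of sample wells plus 3 SD, cut at about 35% in these data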;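 note: loss of TO-PRO-1 fluorescence as compound displaces dye from 1x1 AA loop RNA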
dCAG dye counter = disrupts DNA CAG TO-PRO-1 complex, flagging rCAG hits. actives 94% (n = 4,300). inhibition, % at 3 µM. d(CAG) DNA oligo TO-PRO-1 dye displacement, fluorescence. AID 652068. shares compounds with rCAG binder;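 active = inhibition above its plate's cutoff, the mean test-well inhibition plus 3 SD, cut at about 4.8% in these data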;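 note: hits displace the dye from DNA and so lower well fluorescence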
A number is an active result; . = inactive; ? = inconclusive; / = no result given. Only some compounds are listed: those with a hit (about 5.7% of all), similar ones and a draw of the others.

SMILES | Myeloid diff 2 | rCAG binder | MPTP inh | FAS-TE inh | GRIN3A LBD mod | rCAG bind conf | dCAG dye counter
C[C@@H]1O[C@@H](n2c3ccc(Cl)cc3c3ccc4c5cc(Cl)ccc5[nH]c4c32)[C@H](O)[C@H](O)[C@H]1O | / | 61.7 | / | / | / | 60.1 | 42.0
COc1cc2[nH]c(=S)nc(Nc3ccc(NC(C)=O)cc3)c2cc1OC | . | 37.1 | . | . | . | . | 6.4
COc1ccccc1OCCCc1c(C)n[nH]c1C | . | . | . | . | . | / | /
Cc1sc2nc(SCC(=O)c3ccc(O)c(O)c3)n(C)c(=O)c2c1C | / | 49 | / | / | / | 50 | 25
CCCc1ccc(-c2cc(NC(=O)Cc3c(C)[nH]c4ccccc34)ccc2N(C)c2cccnc2)cc1 | / | . | / | / | / | / | /
O=c1[nH]c(/C=C/c2cccc([N+](=O)[O-])c2)c([N+](=O)[O-])c(=O)[nH]1 | . | . | . | . | . | / | /
CC1=C(C(=O)OCc2ccccc2)C(c2ccccc2OS(=O)(=O)c2ccc(C)cc2)NC(=O)N1CCCC(=O)O (configuration not stated) | / | 35 | / | / | . | 62 | 21
CC1(C)SC2C(C(=O)O)N=C(Cc3ccccc3)N2C1C(=O)O (configuration not stated) | . | . | . | . | . | / | /
O=C1CS(=O)(=O)N(Cc2cccc(F)c2)c2ccc(Br)cc21 | . | 52.4 | . | . | . | . | 13.9
COc1ccccc1-n1c(C)cc(/C=C2/C(=N)N3C(=NC2=O)SN=C3S(C)(=O)=O)c1C | . | 80 | . | . | . | 77 | 42
CC1(C(=O)Nc2cccc(Oc3ccccc3)c2)CCN1Cc1ccccc1OC(F)F (configuration not stated) | . | . | . | . | / | / | /
COCCCN1C(=O)C(=O)/C(=C(/O)c2ccc(S(=O)(=O)N3CCOCC3)cc2)C1c1ccc(OC)cc1 (configuration not stated) | . | . | . | . | . | / | /
O=C(O)c1ccc(N/N=C/c2ccc(-c3ccccc3Cl)o2)cc1 | . | 65 | . | . | . | 41 | 11
CSC(=Nc1ccccc1)C(C#N)c1nc2ccccc2[nH]1 (configuration not stated) | . | . | . | . | . | / | /
Cc1nnsc1Sc1ccccn1 | . | . | . | . | . | / | /
O=C(Nc1sc2c(c1C(=O)O)CCCCC2)c1cccs1 | . | 35.9 | . | . | . | . | 4.7
COc1cc(/C=C/C(=O)c2cccc([N+](=O)[O-])c2)cc(OC)c1OC | ? | . | . | . | . | / | /
Cc1cccc(-n2c(O)c(C=Nc3ccccc3-c3n[nH]c(=S)[nH]c3=O)c3ccccc3c2=O)n1 | . | 46.4 | . | . | . | 43.5 | 12.6
COc1cc(C=NNc2ccc(S(=O)(=O)Nc3ccccc3C(=O)O)cc2[N+](=O)[O-])ccc1O | . | 89.9 | . | . | 18.8 | 90.5 | 68.7
O=c1oc2cc(O)ccc2cc1S(=O)(=O)c1ccccc1 | ? | . | . | . | . | / | /
CCOC(=O)c1c(NC(=O)C2C3CCC(O3)C2C(=O)O)sc2c1CCC(CC)C2 (configuration not stated) | . | . | . | . | . | / | /
O=C(CSc1ccc2ccccc2c1)Nc1ccc(S(=O)(=O)Nc2nccs2)cc1 | . | 74 | . | . | 13 | 71 | 36
COC(=O)Cc1nnn2c1[C@H](C)[C@H](c1ccccc1Br)OC[C@H](C)C2 | / | . | / | / | / | / | /
CCCCOC(=O)Nc1ccc(S(=O)(=O)Nc2ccc([N+](=O)[O-])cc2)cc1 | . | 51 | . | . | 17 | . | 9.9
CC1(C)OC(=O)C(=CNc2ccc(F)cc2)C(=O)O1 | . | . | . | . | . | / | /
SMILES | Myeloid diff 2 | rCAG binder | MPTP inh | FAS-TE inh | GRIN3A LBD mod | rCAG bind conf | dCAG dye counter
O=C1NC(=O)/C(=C\c2ccccc2OCc2ccccc2)S1 | . | 68.7 | . | . | . | 57.6 | 19.7
CC(=O)[C@H]1CC[C@H]2[C@@H]3CC=C4C[C@@H](OS(=O)(=O)O)CC[C@]4(C)[C@H]3CC[C@]12C | . | 39.3 | . | . | . | 39.2 | 9.8
COc1ccc(CNC(=O)CSc2nc(-c3ccccc3)cc(-c3cccs3)c2C#N)cc1 | . | . | . | . | . | / | /
O=C(Nc1ccccc1C(=O)O)c1ccc(Br)c(S(=O)(=O)NCc2ccccc2)c1 | . | 73 | . | . | . | 61 | 22
O=C(O)c1cccc(NC(=S)N/N=C/c2cccc(O)c2)c1 | . | . | . | . | . | / | /
CCCOc1nnnn1-c1ccccc1 | . | . | . | . | . | / | /
COc1ccccc1NC(=O)CCN1C(=O)C2CC=C(Cl)CC2C1=O (configuration not stated) | . | . | . | . | . | / | /
COc1cc(/C=N/NC(=O)[C@H](Cc2c[nH]c3ccccc23)NC(=O)OCC(C)C)cc([N+](=O)[O-])c1O | . | 70.2 | . | . | . | 48.0 | 16.9
CCOc1ccc(NS(=O)(=O)c2ccc(Cl)c(N=Nc3c(O)[nH]c(=S)[nH]c3=O)c2)cc1Br | . | 93 | . | . | / | 93 | 66
CN(C)CCCNC(=O)c1c(N)[nH]c(C(=O)c2ccc(Br)cc2)c1-c1ccc(Br)cc1 | / | . | / | / | / | / | /
CCOC(=O)C(C)/C(C)=N/NC(=O)c1cc2ccccc2cc1O (configuration not stated) | . | 44 | . | . | . | . | 6.7
O=C(CSc1ccc(Br)c2cccc(Cl)c12)Nc1ccc(S(=O)(=O)Nc2nccs2)cc1 | / | 77 | . | . | 13 | 75 | 43
COc1ccccc1CCNC(=O)CNC(=O)c1ccc2ccccc2c1 | . | . | . | . | . | / | /
CCOC(=O)C1=C(O)/C(=C\c2ccc(CNS(=O)(=O)c3ccc(Br)cc3)o2)N=C1C | . | 37 | . | . | . | 43 | 16
O=C(Nc1ccc(S(=O)(=O)Nc2nccs2)cc1)c1nn(-c2ccccc2)ccc1=O | . | 42.9 | . | . | . | 55.4 | 25.8
CC[C@H](CCC(=O)N(c1ccccc1)c1ccccc1)C1CC1 | / | . | / | / | / | / | /
Cc1ccc(CC(CC(=O)O)C(=O)NCC23CC4CC(CC(C4)C2)C3)cc1 (configuration not stated) | . | . | . | . | . | / | /
CN(C(=O)CN1CCCCCC1)c1c(N)n(Cc2ccccc2)c(=O)[nH]c1=O | . | . | . | . | . | / | /
O=C(Nc1ccccc1C(=O)Nc1ccccc1C(=O)O)c1ccccc1 | . | 73 | . | . | . | 66 | 26
CC(=O)Nc1ccc(NC(=O)C(C)OC(=O)c2ccc3[nH]c(C)c(C)c3c2)cc1 (configuration not stated) | . | . | . | . | . | / | /
CCCCC[C@@H]1C=C(C(=O)O)[C@H](c2cccc(C)c2)N1S(=O)(=O)c1ccc(C)cc1 | . | 67 | . | . | . | 50 | 16
O=c1ccc2ccc(O[C@@H]3O[C@H](CO[C@@H]4OC[C@](O)(CO)[C@H]4O)[C@@H](O)[C@H](O)[C@H]3O)cc2o1 | . | . | . | . | . | / | /
Cn1cc(-c2ccccc2C(=O)O)c(=O)c2cc(Cl)ccc21 | . | . | . | . | . | / | /
COc1ccc(CC(=O)N[C@@H](CCSC)C(=O)N2CCC3(CC2)NCCc2[nH]cnc23)cc1 | . | . | . | . | . | / | /
